The assay in a line: M. tuberculosis growth inhibition, HTS (AID 1259417).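 Note: bacteria grown with compound for 5 days at 37 °C.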 The note with it: stronger effect = higher value, concentration not given here.
Where [1] appears, read: M. tuberculosis DsRed fluorescence growth inhibition.
Where [2] appears, read: M. tuberculosis growth inhibition.

We go through 42 compounds from PubChem BioAssay AID1259417 (TB Discovery Research, Infectious Disease Research Institute, 2018).

The structures appear in SMILES notation. In all, about 1,100 compounds went through this assay and about 760 (69%) were called active. The rule behind the calls is not given here. So high a share suggests a set chosen from earlier hits. The list shows a part of the results.

With `C=CCn1c(=NC(=O)c2ccc([N+](=O)[O-])s2)sc2cc(S(N)(=O)=O)ccc21`, the inhibition (as a rule, the change of the read-out against control, counted positive when it falls) was 59.9% (active) under setting [1] and 94.9% under setting [2].
Taken in the same sequence, the figures for `COC(=O)CSc1nc2c(c(-c3ccco3)c1C#N)CCCC2` were 2.74% (inactive) and -22.6%.
Take `Cc1nn(-c2nc3ccccc3[nH]2)c(N)c1-c1ccccc1`: the inhibition under setting [1] was 50.6% (active) and the inhibition under setting [2] turned out to be 84.2%.
In the case of `Cc1ccc2nc(NNC(=O)c3cc4ccccc4oc3=O)sc2c1`, the inhibition runs as follows: under setting [1], -1.04% (inactive); under setting [2], 10.6%.
As to `O=C(Nc1nnc(-c2ccccc2Cl)o1)c1cccc(Oc2ccccc2)c1`, the inhibition under setting [1] is 94% (active) and the inhibition under setting [2] was found to be 93.2%.
Consider `O=C1N(c2ccc3c(c2)OCCO3)C(c2ccccc2)C1(F)F` (centres undefined), for which the inhibition was 36.5% (active) under setting [1] and 75.8% under setting [2].
With `O=C(Nc1nnc(-c2ccc(Br)cc2)o1)c1cc(Cl)sc1Cl`, the inhibition under setting [1] is 8.56% (inactive) and the inhibition under setting [2] was 28.1%.
Turning to `CC(C)(C)c1ccc(C(=O)Nc2cccc(NC(=O)c3cccs3)c2)cc1`, the inhibition runs as follows: under setting [1], 0.571% (inactive); under setting [2], 22.7%.
As for `Cc1cc(Nc2cccc(Cl)c2)nc(NCc2ccccc2)n1`, the inhibition reads like this: under setting [1], 96.8% (active); under setting [2], 90.6%.
In the same order, the values of `Cc1ccccc1C(=O)Nc1nnc(-c2ccco2)o1` are 47.6% (active) and 71.5%.
In the same order, the values of `Oc1ccc(Br)cc1-c1nc(-c2cccs2)c(-c2cccs2)[nH]1` are 1.19% (inactive) and -11.5%.
Regarding `O=[N+]([O-])c1ccc(-c2[nH]c(-c3cccs3)nc2-c2ccccc2)cc1`, the inhibition is -27% (inactive) under setting [1] and 4.73% under setting [2].
Take `O=C(Nc1nnc(-c2ccco2)o1)c1cccc(C(F)(F)F)c1`: the inhibition under setting [1] is 88.4% (active) and the inhibition under setting [2] was 94.4%.
For `CCOc1ccc(NCCC(=O)c2cccs2)cc1`, the inhibition under setting [1] was -0.257% (inactive) and the inhibition under setting [2] is -9.66%.
Consider `Cc1cccc2sc(N(CCCn3ccnc3)C(=O)c3ccco3)nc12`, for which the inhibition under setting [1] was 98.6% (active) and the inhibition under setting [2] is 99.8%.
In the case of `O=C(Nc1nnc(C2=COCCO2)o1)c1ccc(F)cc1`, the inhibition reads like this: under setting [1], 17.6% (inactive); under setting [2], 29.2%.
Consider `COC(=O)c1ccc(COC(=O)c2ccccc2Cl)cc1`, for which the inhibition under setting [1] was 0.593% (inactive) and the inhibition under setting [2] was 15.3%.
For the compound `CCOC(=O)C(C#N)=Cc1ccc(-c2ccc(F)cc2)o1`, the inhibition under setting [1] is 2.37% (active) and the inhibition under setting [2] turned out to be 87.5%.
With `CCOC(=O)CSc1nc2c(c(-c3ccc(C)o3)c1C#N)CCCC2`, the inhibition under setting [1] is 21.7% (inactive) and the inhibition under setting [2] stood at 28.1%.
With `Cc1nc2ccc(C(=O)OCc3cccc(F)c3)cc2nc1C`, the inhibition is 19.1% (active) under setting [1] and 60.3% under setting [2].
Regarding `c1ccc(CCNc2nc3ccccc3[nH]2)cc1`, the inhibition is 21.4% (active) under setting [1] and 32.9% under setting [2].
For the compound `Cc1ccc(S(=O)(=O)NC(=O)Oc2cccc3cccnc23)cc1`, the inhibition under setting [1] is -0.272% (inactive) and the inhibition under setting [2] is -10.4%.
`O=C1c2cccc3cccc(c23)C(=O)N1CC1CCN(CC(O)COc2ccc3ccccc3c2)CC1` (centres undefined): the inhibition under setting [1] is 37.2% (active) and the inhibition under setting [2] turned out to be 31.4%.
As for `O=C(NCc1ccco1)c1cnn2c1NC(c1ccc(Br)cc1)CC2C(F)(F)F` (centres undefined), the inhibition by setting is: under setting [1], 38.9% (active); under setting [2], 15.1%.
Regarding `Cc1ccc(-n2cnc3cc(NCc4cccs4)ccc32)cc1`, the inhibition is, setting by setting: under setting [1], 18.8% (active); under setting [2], 35.4%.
In the case of `COc1ccccc1-c1cnn2c(Nc3cccc(Cl)c3)cc(C)nc12`, the inhibition was 32.5% (active) under setting [1] and 72.2% under setting [2].
Turning to `CC(Nc1nc(N2CCCCC2)nc2ccccc12)c1ccccc1` (centres undefined), the inhibition reads like this: under setting [1], 98.6% (active); under setting [2], 98.9%.
Consider `CCOC(=O)COc1ccc(C=C2Oc3cc(OC)ccc3C2=O)cc1`, for which the inhibition under setting [1] is 60.8% (active) and the inhibition under setting [2] worked out at 79.9%.
For `c1ccc(CCNc2nc(-c3ccccn3)cs2)cc1`, the inhibition was 87.2% (active) under setting [1] and 86.6% under setting [2].
With `COC(=O)C(CC(C)C)NC(=O)/C=C/c1ccccc1Cl` (centres undefined), the inhibition under setting [1] is 11.6% (inactive) and the inhibition under setting [2] was 28.6%.
Consider `O=C(Nc1ccc2c(c1)OCCO2)c1cccc2nc3ccccc3nc12`, for which the inhibition is, setting by setting: under setting [1], 97.2% (active); under setting [2], 96.7%.
Take `CCc1c(C)sc(NC(=O)c2ccc(Br)cc2)c1C(N)=O`: the inhibition is 4.19% (inactive) under setting [1] and 7.97% under setting [2].
Turning to `CCOC(=O)C=CC(=O)Nc1nc(-c2ccccc2)cs1`, the inhibition is 41.3% (active) under setting [1] and 56% under setting [2].
Regarding `Cn1c(COc2cccc3ccccc23)nnc1SCC(=O)OC1CCCCC1`, the inhibition was 76.6% (active) under setting [1] and 92.4% under setting [2].
On to `O=C(CC12CC3CC(CC(C3)C1)C2)Nc1ccc2c(c1)OCCO2`, for which the inhibition was 40.1% (active) under setting [1] and 16.6% under setting [2].
In the same order, the values of `c1ccc(Nc2nc(-c3ccccn3)cs2)cc1` are 88.2% (active) and 91.8%.
For `CCCCc1cc(=O)oc2cc(OC(C)C(=O)OCC)c(Cl)cc12` (centres undefined), the inhibition is 49.4% (active) under setting [1] and 93.7% under setting [2].
Consider `Cc1c(Cl)ccc2sc(N(CCCn3ccnc3)C(=O)c3ccco3)nc12`, for which the inhibition under setting [1] is 98.6% (active) and the inhibition under setting [2] came out at 99.5%.
For the compound `Clc1ccc2c(c1)C1=C(C(c3ccncc3)O2)C(c2ccc(Br)cc2)n2ncnc2N1` (centres undefined), the inhibition is 96% (active) under setting [1] and 93.9% under setting [2].
Regarding `Cc1cc(C2N=C(N)Nc3nc4ccccc4n32)c(C)n1-c1ccccc1Cl` (centres undefined), the inhibition under setting [1] was -7.08% (inactive) and the inhibition under setting [2] is -25.2%.
`Cc1cccc2sc(NC(=O)c3ccc(C(C)(C)C)cc3)nc12`: the inhibition under setting [1] was 12.6% (inactive) and the inhibition under setting [2] was 14.7%.
In the same order, the values of `CCC1CCCCN1C(=S)NC(=O)c1ccc(F)cc1` (centres undefined) are 7.93% (inactive) and 0.813%.
